In the supplement of paper PMC11732987, “Enantioselective OTUD7B fragment discovery through chemoproteomics screening and high-throughput optimisation” (Communications Chemistry, 2025):

What was measured:
Test in all cases: log2 ratio of Biotin-Ahx-Ub-VS probe labelling (fragment/DMSO); higher = less target engagement (more negative = stronger competition), active = hit call of the paper (q ≤ 0.05, log2 ratio ≤ -1)
Details in all cases: compound concentration: 200 uM; treatment time: 3 h
[1] = biological target: T1, USP19 (UniProt O94966)
T1 sequence (whole entry): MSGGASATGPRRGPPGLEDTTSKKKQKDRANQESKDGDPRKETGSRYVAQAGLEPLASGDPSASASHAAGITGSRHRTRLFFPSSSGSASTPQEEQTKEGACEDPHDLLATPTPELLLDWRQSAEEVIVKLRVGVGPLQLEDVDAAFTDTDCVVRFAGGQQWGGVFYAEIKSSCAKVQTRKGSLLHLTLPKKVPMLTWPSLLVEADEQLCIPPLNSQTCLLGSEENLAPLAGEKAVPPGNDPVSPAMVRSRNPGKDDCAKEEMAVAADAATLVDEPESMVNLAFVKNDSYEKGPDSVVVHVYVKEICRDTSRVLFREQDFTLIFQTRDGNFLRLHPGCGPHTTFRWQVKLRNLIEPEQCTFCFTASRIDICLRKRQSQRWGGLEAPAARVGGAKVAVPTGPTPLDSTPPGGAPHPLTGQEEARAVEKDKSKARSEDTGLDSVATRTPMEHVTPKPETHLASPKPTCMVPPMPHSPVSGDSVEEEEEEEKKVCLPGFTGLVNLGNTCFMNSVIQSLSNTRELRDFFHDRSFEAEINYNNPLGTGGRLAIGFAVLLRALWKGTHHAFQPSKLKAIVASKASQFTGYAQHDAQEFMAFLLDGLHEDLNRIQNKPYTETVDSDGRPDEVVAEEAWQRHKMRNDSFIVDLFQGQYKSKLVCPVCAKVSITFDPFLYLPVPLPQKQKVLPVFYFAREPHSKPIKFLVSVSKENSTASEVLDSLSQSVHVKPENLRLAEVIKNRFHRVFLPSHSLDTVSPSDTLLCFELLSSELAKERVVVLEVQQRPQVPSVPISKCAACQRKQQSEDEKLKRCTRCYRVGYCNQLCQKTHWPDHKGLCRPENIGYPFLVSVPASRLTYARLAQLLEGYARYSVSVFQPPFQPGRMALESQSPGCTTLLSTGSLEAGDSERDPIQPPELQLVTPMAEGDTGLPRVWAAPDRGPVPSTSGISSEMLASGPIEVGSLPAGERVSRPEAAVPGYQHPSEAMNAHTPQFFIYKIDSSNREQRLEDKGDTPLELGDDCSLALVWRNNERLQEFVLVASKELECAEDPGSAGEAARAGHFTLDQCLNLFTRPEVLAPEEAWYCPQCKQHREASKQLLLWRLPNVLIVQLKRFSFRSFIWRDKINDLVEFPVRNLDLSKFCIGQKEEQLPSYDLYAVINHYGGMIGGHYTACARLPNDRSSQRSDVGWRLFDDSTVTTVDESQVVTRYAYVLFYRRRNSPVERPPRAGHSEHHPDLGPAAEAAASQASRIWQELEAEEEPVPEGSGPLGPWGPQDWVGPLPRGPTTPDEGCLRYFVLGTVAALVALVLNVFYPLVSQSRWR
Method in brief: (§1)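 HEK293T lysate, 495 µg per sample in Tris/CHAPS/IGEPAL buffer with protease inhibitors, was treated in triplicate with fragment at 200 µM or vehicle for 3 h and then with Biotin-Ahx-Ub-VS at 0.5 µM final for 1 h. Labelled DUBs were NeutrAvidin-enriched, digested with LysC and trypsin, and run by diaPASEF LC-MS/MS. Spectronaut label-free quantities were global-median-normalised, and values are average log2 fragment/vehicle ratios by unpaired t-test on proteins with ≥2 unique peptides.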

[2] = biological target: USP24 (UniProt Q9UPU5)
Method in brief: as §1

[3] = biological target: T2, USP25 (UniProt Q9UHP3)
T2 sequence (whole entry): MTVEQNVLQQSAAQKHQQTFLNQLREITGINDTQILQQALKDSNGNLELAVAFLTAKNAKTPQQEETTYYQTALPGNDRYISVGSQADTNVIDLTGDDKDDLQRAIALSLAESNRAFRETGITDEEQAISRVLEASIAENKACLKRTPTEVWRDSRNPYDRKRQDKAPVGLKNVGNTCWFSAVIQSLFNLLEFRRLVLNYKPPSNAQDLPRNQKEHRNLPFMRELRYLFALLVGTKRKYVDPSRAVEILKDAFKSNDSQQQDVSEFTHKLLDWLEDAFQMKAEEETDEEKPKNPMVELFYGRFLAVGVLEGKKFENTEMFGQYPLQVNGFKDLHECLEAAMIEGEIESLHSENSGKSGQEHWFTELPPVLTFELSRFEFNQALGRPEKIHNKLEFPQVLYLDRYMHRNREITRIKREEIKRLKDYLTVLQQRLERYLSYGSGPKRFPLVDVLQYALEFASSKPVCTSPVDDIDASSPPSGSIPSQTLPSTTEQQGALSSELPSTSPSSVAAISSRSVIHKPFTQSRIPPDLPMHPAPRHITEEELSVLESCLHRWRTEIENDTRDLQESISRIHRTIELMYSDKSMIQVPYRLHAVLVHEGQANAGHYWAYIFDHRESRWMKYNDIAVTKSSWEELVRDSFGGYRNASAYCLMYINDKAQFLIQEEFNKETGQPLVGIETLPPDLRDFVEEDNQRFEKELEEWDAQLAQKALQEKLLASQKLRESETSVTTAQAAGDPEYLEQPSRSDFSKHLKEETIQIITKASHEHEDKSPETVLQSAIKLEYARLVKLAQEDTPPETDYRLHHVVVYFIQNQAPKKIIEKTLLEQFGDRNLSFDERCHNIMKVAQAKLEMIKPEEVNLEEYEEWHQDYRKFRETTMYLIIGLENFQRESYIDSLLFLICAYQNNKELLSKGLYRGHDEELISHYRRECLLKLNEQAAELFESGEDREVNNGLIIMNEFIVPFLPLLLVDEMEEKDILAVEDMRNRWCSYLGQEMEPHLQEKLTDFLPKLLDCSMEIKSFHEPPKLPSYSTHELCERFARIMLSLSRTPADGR
Method in brief: as §1

[4] = biological target: T3, USP28 (UniProt Q96RU2)
T3 sequence (whole entry): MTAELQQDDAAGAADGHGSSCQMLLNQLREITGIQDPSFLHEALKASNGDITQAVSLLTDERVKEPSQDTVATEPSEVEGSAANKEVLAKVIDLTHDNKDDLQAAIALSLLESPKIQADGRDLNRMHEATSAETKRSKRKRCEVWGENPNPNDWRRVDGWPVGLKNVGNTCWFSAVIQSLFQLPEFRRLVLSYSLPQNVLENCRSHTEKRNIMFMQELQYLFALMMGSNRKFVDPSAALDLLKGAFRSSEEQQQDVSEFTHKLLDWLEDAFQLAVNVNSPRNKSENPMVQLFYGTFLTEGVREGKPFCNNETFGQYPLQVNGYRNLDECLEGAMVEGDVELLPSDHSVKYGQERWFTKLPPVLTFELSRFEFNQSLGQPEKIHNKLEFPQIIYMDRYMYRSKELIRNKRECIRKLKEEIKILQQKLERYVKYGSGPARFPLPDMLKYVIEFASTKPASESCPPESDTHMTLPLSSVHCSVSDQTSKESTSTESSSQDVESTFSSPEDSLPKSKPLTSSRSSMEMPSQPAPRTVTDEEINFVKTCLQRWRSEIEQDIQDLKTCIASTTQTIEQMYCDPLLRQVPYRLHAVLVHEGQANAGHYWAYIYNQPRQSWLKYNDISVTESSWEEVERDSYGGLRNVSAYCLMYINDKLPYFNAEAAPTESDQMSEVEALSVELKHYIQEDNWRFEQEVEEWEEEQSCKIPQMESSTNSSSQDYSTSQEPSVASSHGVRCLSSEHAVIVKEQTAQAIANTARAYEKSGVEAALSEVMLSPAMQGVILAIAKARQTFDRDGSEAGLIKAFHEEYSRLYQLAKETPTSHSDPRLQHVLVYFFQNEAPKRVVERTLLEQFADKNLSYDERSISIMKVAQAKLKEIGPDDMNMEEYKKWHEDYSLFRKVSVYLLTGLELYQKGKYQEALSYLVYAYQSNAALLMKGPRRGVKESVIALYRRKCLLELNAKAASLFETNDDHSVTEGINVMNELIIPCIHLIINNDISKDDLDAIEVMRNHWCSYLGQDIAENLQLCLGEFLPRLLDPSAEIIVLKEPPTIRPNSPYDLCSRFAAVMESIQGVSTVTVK
Method in brief: as §1

Measured: log2 ratio of Biotin-Ahx-Ub-VS probe labelling

Chain of USP24 (Q9UPU5 whole entry): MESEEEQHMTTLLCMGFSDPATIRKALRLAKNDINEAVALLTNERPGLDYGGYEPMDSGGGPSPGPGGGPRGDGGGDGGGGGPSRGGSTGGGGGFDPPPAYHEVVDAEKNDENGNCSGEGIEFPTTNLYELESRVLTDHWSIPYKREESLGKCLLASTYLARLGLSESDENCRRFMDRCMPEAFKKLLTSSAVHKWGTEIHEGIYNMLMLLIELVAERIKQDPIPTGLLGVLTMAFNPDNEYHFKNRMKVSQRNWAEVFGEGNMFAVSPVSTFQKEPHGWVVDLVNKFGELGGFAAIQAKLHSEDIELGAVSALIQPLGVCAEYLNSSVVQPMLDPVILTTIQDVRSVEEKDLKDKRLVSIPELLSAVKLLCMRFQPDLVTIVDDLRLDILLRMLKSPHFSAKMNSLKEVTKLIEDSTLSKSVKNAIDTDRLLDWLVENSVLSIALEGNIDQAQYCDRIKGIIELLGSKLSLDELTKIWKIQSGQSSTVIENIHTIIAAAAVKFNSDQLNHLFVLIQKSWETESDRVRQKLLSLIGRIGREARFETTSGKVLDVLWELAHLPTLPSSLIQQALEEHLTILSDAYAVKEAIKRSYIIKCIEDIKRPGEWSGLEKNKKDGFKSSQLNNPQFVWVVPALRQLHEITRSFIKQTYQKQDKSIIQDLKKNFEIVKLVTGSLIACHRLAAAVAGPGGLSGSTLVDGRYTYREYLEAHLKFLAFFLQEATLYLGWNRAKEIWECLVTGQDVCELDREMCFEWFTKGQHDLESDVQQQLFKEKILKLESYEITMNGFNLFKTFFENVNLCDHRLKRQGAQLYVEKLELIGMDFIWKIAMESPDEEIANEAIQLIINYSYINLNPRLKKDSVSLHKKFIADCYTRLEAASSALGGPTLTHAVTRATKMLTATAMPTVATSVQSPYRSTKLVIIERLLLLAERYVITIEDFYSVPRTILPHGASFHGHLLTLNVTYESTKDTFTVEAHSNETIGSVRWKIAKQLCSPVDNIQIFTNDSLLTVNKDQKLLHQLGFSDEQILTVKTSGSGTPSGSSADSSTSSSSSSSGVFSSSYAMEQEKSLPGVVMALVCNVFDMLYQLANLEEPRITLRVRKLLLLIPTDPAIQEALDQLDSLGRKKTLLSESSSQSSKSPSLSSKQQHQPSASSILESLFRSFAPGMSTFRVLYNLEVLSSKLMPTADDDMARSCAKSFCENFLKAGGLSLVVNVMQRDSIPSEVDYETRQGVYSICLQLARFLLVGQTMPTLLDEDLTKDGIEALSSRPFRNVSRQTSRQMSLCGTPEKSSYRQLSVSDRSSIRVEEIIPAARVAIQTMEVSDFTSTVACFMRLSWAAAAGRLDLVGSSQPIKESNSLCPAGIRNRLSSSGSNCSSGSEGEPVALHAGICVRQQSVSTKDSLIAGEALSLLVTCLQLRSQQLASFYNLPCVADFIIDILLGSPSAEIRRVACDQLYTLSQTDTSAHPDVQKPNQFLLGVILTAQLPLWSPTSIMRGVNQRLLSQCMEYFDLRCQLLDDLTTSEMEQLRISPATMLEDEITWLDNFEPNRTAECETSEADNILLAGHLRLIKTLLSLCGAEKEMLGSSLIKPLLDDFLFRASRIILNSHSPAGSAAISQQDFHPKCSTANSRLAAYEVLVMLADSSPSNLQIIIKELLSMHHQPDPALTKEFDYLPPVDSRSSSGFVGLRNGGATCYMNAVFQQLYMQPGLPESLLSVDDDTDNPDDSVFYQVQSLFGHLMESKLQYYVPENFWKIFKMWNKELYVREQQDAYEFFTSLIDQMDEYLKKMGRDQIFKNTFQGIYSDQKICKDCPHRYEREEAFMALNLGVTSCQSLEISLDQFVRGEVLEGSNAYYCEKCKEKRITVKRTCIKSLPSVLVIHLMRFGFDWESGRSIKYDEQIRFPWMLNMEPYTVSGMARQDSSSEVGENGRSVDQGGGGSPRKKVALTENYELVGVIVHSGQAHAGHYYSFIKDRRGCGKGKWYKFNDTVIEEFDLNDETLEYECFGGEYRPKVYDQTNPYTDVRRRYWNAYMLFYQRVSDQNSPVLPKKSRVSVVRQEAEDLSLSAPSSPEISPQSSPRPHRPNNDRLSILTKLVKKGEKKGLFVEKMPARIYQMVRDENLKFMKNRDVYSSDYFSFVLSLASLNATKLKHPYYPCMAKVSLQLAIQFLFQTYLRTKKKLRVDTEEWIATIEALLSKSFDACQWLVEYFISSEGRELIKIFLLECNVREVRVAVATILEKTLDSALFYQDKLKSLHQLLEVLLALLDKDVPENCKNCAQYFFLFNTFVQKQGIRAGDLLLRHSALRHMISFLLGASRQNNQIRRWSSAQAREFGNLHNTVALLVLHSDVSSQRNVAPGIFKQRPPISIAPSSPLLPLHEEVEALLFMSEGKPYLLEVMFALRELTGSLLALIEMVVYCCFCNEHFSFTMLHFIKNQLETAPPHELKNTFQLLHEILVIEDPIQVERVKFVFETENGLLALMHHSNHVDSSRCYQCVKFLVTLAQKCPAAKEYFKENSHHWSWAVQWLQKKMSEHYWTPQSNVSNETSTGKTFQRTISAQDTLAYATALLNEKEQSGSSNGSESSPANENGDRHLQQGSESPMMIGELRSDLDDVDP

Cc1cccc2nc(CCNC(=O)CCl)cn12.Cl
inactive: [1] -0.242 | [2] -0.429 | [3] -0.267 | [4] -0.53
